Measured values: PubChem BioAssay (Tox21)
Records with an inconclusive call do not appear. Activity calls are given as the source filed them. Unless noted, calls follow the shape of the dose curve; as a rule, active = well fitted curve in the direction sought with a large enough effect in the repeat runs; inconclusive = weak or mixed curves; inactive = no such curve, though single readings can be large; an effect the other way counts as inactive or inconclusive.

What was measured:
[1] = qHTS assay to identify small molecule agonists of H2AX (AID 1224845; active = well fitted activation curve with a large enough effect in the signal ratio in the repeat runs, not every such curve was filed as active; the % refers to the signal ratio); conditions: CHO-K1 phospho-H2AX Ser139 HTRF, 3 h; series mostly up to 154 µM
Summary of the method: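 Wild-type CHO-K1 cells plated overnight, then exposed 3 hr at 37C to compounds at 15 concentrations (0.76% DMSO). Lysed, then HTRF anti-pH2AX(S139)-cryptate/anti-H2AX-d2 detection after 24 hr at room temperature; emissions 665 and 620 nm.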

[2] = qHTS assay to identify small molecule agonists of the hypoxia (HIF-1) signaling pathway (AID 1224846; active = well fitted activation curve with a large enough effect in the signal ratio in the repeat runs, not every such curve was filed as active; the % refers to the signal ratio); conditions: HRE-bla ME-180 cells, beta-lactamase ratio, 17 h; series mostly up to 76.8 µM
Summary of the method: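 Cell line: CellSensor HRE-bla ME-180; 2,000 cells/well; 0.5% dialyzed FBS; 5 h preincubation; DMSO compound pin transfer; 17 h, 37C, 5% CO2; CCF4-AM added; bla FRET signal scored for activation.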

[3] = qHTS assay to identify small molecule agonists of H2AX - cell viability counter screen (AID 1224847; calls by dose curve; also: top concentration of the series differs between compounds; nearly all actives have a fitted effect of over 30% in size); conditions: CHO-K1 viability, CellTiter-Glo luminescence, 3 h; series mostly up to 154 µM
Summary of the method: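 Compounds tested at 15 concentrations were incubated 3 hr at 37C with wild-type CHO-K1 cells; cellular ATP-based luminescence (CellTiter-Glo) indicated viability.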

[4] = qHTS RealTime-Glo MT Cell Viability Assay in HepG2 cells - 24 hour (AID 1224867); conditions: RealTime-Glo luminescence; series mostly up to 76.8 µM; also: nearly all actives have a fitted effect of over 50% in size
Summary of the method: (§1)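 Cells + NanoLuc/prosubstrate dispensed (600 cells/well) → 5 h at 37 C/5% CO2 → compounds in DMSO transferred → 40 h incubation at 37 C, luminescence read at 0, 8, 16, 24, 32, 40 h.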

[5] = qHTS RealTime-Glo MT Cell Viability Assay in HEK293 cells - 32 hour (AID 1224868); conditions: RealTime-Glo luminescence; series mostly up to 76.8 µM; also: top concentration of the series differs between compounds; nearly all actives have a fitted effect of over 50% in size
Summary of the method: (§2)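 Tox21 10K qHTS, HEK293, 600 cells/well, RealTime-Glo reagent co-dispensed with cells; 5 h preincubation, compound by pintool, 37 C, luminescence at 0–40 h.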

[6] = A CellTox Green Cytotoxicity Assay to monitor cytotoxicity in HEK293 cells - 0 hour (AID 1224869); conditions: CellTox Green fluorescence; series mostly up to 76.8 µM; also: nearly all actives have a fitted effect of over 50% in size
Summary of the method: (§3)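 Nonlytic real-time cytotoxicity: HEK293 + CellTox Green reagent plated, 5 h preincubation, pintool compound addition (23 nL in DMSO), 37 C for 40 h, fluorescence measured at successive time points.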

[7] = qHTS RealTime-Glo MT Cell Viability Assay in HepG2 cells - 40 hour (AID 1224870); conditions: RealTime-Glo luminescence; series mostly up to 76.8 µM; also: nearly all actives have a fitted effect of over 50% in size
Summary of the method: (§4)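 HepG2 cells mixed with RealTime-Glo MT reagents (NanoLuc plus cell-permeant prosubstrate) were seeded at 600 cells/well, incubated 5 h at 37 C/5% CO2, then pinned with compounds in DMSO; nonlytic luminescence tracked viability during 40 h treatment.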

[8] = qHTS RealTime-Glo MT Cell Viability Assay in HEK293 cells - 16 hour (AID 1224872); conditions: RealTime-Glo luminescence; series mostly up to 76.8 µM
Summary of the method: as §2

[9] = qHTS RealTime-Glo MT Cell Viability Assay in HepG2 cells - 8 hour (AID 1224873); conditions: RealTime-Glo luminescence; series mostly up to 76.8 µM; also: nearly all actives have a fitted effect of over 55% in size
Summary of the method: as §4

[10] = qHTS RealTime-Glo MT Cell Viability Assay in HEK293 cells - 40 hour (AID 1224874); conditions: RealTime-Glo luminescence; max response: stronger effect = lower value; also: nearly all actives have a fitted effect of over 50% in size
Summary of the method: (§5)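 Cells were seeded together with NanoLuc luciferase and a prosubstrate that viable cells reduce to a luciferase substrate. After a 5 h incubation at 37 C/5% CO2, compounds were added and luminescence was measured repeatedly during 40 h of treatment.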

[11] = A CellTox Green Cytotoxicity Assay to monitor cytotoxicity in HEK293 cells - 24 hour (AID 1224875); conditions: CellTox Green fluorescence; series mostly up to 76.8 µM; also: nearly all actives have a fitted effect of over 45% in size
Summary of the method: as §3

[12] = A CellTox Green Cytotoxicity Assay to monitor cytotoxicity in HepG2 cells - 16 hour (AID 1224876); conditions: CellTox Green fluorescence; series mostly up to 76.8 µM; also: nearly all actives have a fitted effect of over 45% in size
Summary of the method: (§6)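 Read-out is fluorescence of a cyanine dye excluded from live cells that stains DNA of dead HepG2 cells, with signal proportional to cytotoxicity. Plates were read at 0, 8, 16, 24, 32 and 40 h after compound addition.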

[13] = qHTS RealTime-Glo MT Cell Viability Assay in HepG2 cells - 32 hour (AID 1224877); conditions: RealTime-Glo luminescence; series mostly up to 76.8 µM; also: nearly all actives have a fitted effect of over 55% in size
Summary of the method: as §1

[14] = A CellTox Green Cytotoxicity Assay to monitor cytotoxicity in HepG2 cells - 24 hour (AID 1224878); conditions: CellTox Green fluorescence; series mostly up to 76.8 µM; also: nearly all actives have a fitted effect of over 45% in size
Summary of the method: as §6

[15] = A CellTox Green Cytotoxicity Assay to monitor cytotoxicity in HepG2 cells - 40 hour (AID 1224879); conditions: CellTox Green fluorescence; series mostly up to 76.8 µM; also: nearly all actives have a fitted effect of over 40% in size
Summary of the method: as §6

[16] = qHTS RealTime-Glo MT Cell Viability Assay in HEK293 cells - 0 hour (AID 1224880); conditions: RealTime-Glo luminescence; series mostly up to 76.8 µM; also: top concentration of the series differs between compounds; nearly all actives have a fitted effect of over 45% in size
Summary of the method: as §5

[17] = A CellTox Green Cytotoxicity Assay to monitor cytotoxicity in HEK293 cells - 32 hour (AID 1224881); conditions: CellTox Green fluorescence; series mostly up to 76.8 µM; also: nearly all actives have a fitted effect of over 40% in size
Summary of the method: as §3

[18] = A CellTox Green Cytotoxicity Assay to monitor cytotoxicity in HEK293 cells - 40 hour (AID 1224871); conditions: CellTox Green fluorescence; series mostly up to 76.8 µM; also: nearly all actives have a fitted effect of over 45% in size
Summary of the method: as §3
% is scaled to controls: 0 for no effect and ±100 for the full control effect.

O=c1c2ccccc2nnn1CCl
inactive: Potency [1] | outcome [2] | Potency [3] | Potency [4] | Potency [5] | Potency [6] | Potency [7] | Potency [8] | Potency [9] | max response [10] 10.3% | Potency [11] | Potency [12] | Potency [13] | Potency [14] | Potency [15] | Potency [16] | Potency [17]

CCCCOC(=O)c1ccccc1C(=O)OCC(CC)CCCC (stereo not given)
inactive: Potency [1] | outcome [2] | Potency [3] | Potency [4] | Potency [5] | Potency [6] | Potency [7] | Potency [8] | Potency [9] | max response [10] -10% | Potency [11] | Potency [12] | Potency [13] | Potency [14] | Potency [15] | Potency [16] | Potency [17]

CC(C)(C)c1cc(CCC(=O)OCC(COC(=O)CCc2cc(C(C)(C)C)c(O)c(C(C)(C)C)c2)(COC(=O)CCc2cc(C(C)(C)C)c(O)c(C(C)(C)C)c2)COC(=O)CCc2cc(C(C)(C)C)c(O)c(C(C)(C)C)c2)cc(C(C)(C)C)c1O
inactive: Potency [1] | outcome [2] | Potency [3] | Potency [4] | Potency [5] | Potency [6] | Potency [7] | Potency [8] | Potency [9] | max response [10] 0.256% | Potency [11] | Potency [13] | Potency [14] | Potency [15] | Potency [16] | Potency [17]

CCCCC(CC)(CO)CO
inactive: Potency [1] | outcome [2] | Potency [3] | Potency [4] | Potency [5] | Potency [6] | Potency [7] | Potency [8] | Potency [9] | max response [10] -0.853% | Potency [11] | Potency [12] | Potency [13] | Potency [14] | Potency [17]

CC1=CC(=O)/C(=C(/C)O)C(=O)O1
inactive: Potency [1] | outcome [2] | Potency [3] | Potency [5] | Potency [6] | Potency [7] | Potency [8] | max response [10] 16.6% | Potency [11] | Potency [12] | Potency [13] | Potency [14] | Potency [15] | Potency [16] | Potency [17]

CNS(=O)(=O)Cc1ccc2[nH]cc(CCN(C)C)c2c1
inactive: Potency [1] | outcome [2] | Potency [3] | Potency [4] | Potency [5] | Potency [6] | Potency [7] | Potency [18] | Potency [8] | max response [10] 2.61% | Potency [11] | Potency [12] | Potency [13] | Potency [14] | Potency [15] | Potency [16] | Potency [17]

CC(=O)c1ccc2c(c1)[C@H](NC(=O)c1ccc(F)cc1)[C@@H](O)C(C)(C)O2
inactive: Potency [1] | outcome [2] | Potency [3] | Potency [4] | Potency [5] | Potency [6] | Potency [7] | Potency [8] | max response [10] -0.992% | Potency [11] | Potency [13] | Potency [14] | Potency [17]
